From PubChem BioAssay (NCATS)
Inconclusive results are not listed. The source made the active and inactive calls. Calls come from the whole dose curve; as a rule, active = well fitted curve in the direction sought with a large enough effect; inconclusive = small, poorly fitted or top-dose-only effect, or another doubt; inactive = no such curve, though single readings can be large; an effect the other way counts as inactive or inconclusive.

Key:
HeLa = assay: Primary qHTS to identify gynecologic anti-cancer compounds using libraries of approved drugs and bioactive compounds (AID 1345084); details: Gynecologic cancer cell panel viability, ATPlite luminescence, 48 h; series mostly up to 57.5 µM; note: nearly all actives have a fitted effect of over 55% in size; note: potency is the fitted concentration of half-maximal effect
Outline: (§1)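 Cells, 1,000 per well, were allowed to settle for 16 h at 37 C before compound addition. Five concentrations were tested for 48 h, and viability was read by ATPlite luminescence after 15 min at room temperature.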

Hek293T = assay: as above; details: Gynecologic cancer cell panel viability, ATPlite luminescence, 48 h, control line for the selectivity index; series mostly up to 57.5 µM
Outline: as §1

JEG-3 = assay: as above; details: Gynecologic cancer cell panel viability, ATPlite luminescence, 48 h; series mostly up to 57.5 µM
Outline: as §1

OV90 = assay: as above; details: Gynecologic cancer cell panel viability, ATPlite luminescence, 48 h; series mostly up to 57.5 µM
Outline: as §1

PA-1 = assay: as above; details: Gynecologic cancer cell panel viability, ATPlite luminescence, 48 h; series mostly up to 57.5 µM
Outline: as §1

Tov-21-G = assay: as above; details: Gynecologic cancer cell panel viability, ATPlite luminescence, 48 h; series mostly up to 57.5 µM
Outline: as §1

Tov112D = assay: as above; details: Gynecologic cancer cell panel viability, ATPlite luminescence, 48 h; series mostly up to 57.5 µM
Outline: as §1

[1] = qHTS assay to identify inhibitors of the type 1 interferon - major histocompatibility complex class I in skeletal muscle: Counter screen cell viability and HiBit confirmation (AID 1347412); details: iHSKM muscle cells + IFN-b, HiBiT or CellTiter-Glo, 24 h, at 45.9 µM (top of the series); note: nearly all actives have a fitted effect of over 60% in size
Outline: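 Duplicate plates, pinned identically: one read for HiBiT-tagged endogenous HLA-B luminescence, the other for ATP-content viability via CellTiter Glo. Cells were genome-engineered human myoblasts given 4 ng/ml IFN-b; compounds 12-pt, 1:3 from 46 uM final; 24 hr exposure.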

SKOV3 = assay: Primary qHTS to identify gynecologic anti-cancer compounds using libraries of approved drugs and bioactive compounds (AID 1345084); details: Gynecologic cancer cell panel viability, ATPlite luminescence, 48 h; series mostly up to 57.5 µM; note: nearly all actives have a fitted effect of over 55% in size; note: potency is the fitted concentration of half-maximal effect
Outline: as §1

[2] = Drug repurposing screens with cells derived from glioblastoma tumor samples (AID 1345199); details: GBM patient neurospheres viability, ATP luminescence, 48 h; note: nearly all actives have a fitted effect of over 40% in size; note: potency is the fitted concentration of half-maximal effect
Outline: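 Four patient lines of CD133+ GBM neurospheres were screened at several concentrations; hits were retested in those lines plus three slower-growing GBM lines, using 48-hour treatment and ATP-based viability.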

[3] = at 45.9 µM (top of the series), tumour line B
[4] = at 45.9 µM (top of the series), tumour line D
[5] = at 46.1 µM (top of the series), tumour line C
% is set by controls: 0 for no effect and ±100 for the full control effect.

CCN1CCC(n2cc(CNc3cc(Cl)c4ncc(C#N)c(Nc5ccc(F)c(Cl)c5)c4c3)nn2)CC1
inactive: Potency (HeLa) | Potency (Hek293T) | Potency (JEG-3) | Potency (OV90) | Potency (PA-1) | Potency (Tov-21-G) | Potency (Tov112D)

Cn1c(=O)c(-c2c(Cl)cccc2Cl)cc2cnc(Nc3cccc(C(=O)O)c3)nc21
inactive: Potency (HeLa) | Potency (Hek293T) | Potency (JEG-3) | Potency (OV90) | Potency (PA-1) | Potency (Tov112D)

NS(=O)(=O)c1ccc(Nc2nc(OCC3CCCCC3)c3[nH]cnc3n2)cc1
inactive: Potency (HeLa) | Potency (Hek293T) | Potency (JEG-3) | Potency (OV90) | Potency (PA-1) | Potency (Tov112D) | activity change, negative = inhibition ([1]; Viability) -13.9%
active: Potency (Tov-21-G) 15.8 µM

CC(C)(C)c1nc(-c2cccc(NS(=O)(=O)c3c(F)cccc3F)c2F)c(-c2ccnc(N)n2)s1
inactive: Potency (HeLa) | Potency (Hek293T) | Potency (JEG-3) | Potency (OV90) | Potency (PA-1) | Potency (Tov112D) | activity change, negative = inhibition ([1]; Viability) 12.8%

COc1nccc(-c2c(-c3ccc(F)cc3)ncn2C2CCC(O)CC2)n1 (centres undefined)
inactive: Potency (HeLa) | Potency (Hek293T) | Potency (JEG-3) | Potency (PA-1) | Potency (SKOV3) | Potency (Tov-21-G) | Potency (Tov112D)

COc1cc2ncnc(Nc3cc(Br)c(O)c(Br)c3)c2cc1OC
inactive: Potency (HeLa) | Potency (Hek293T) | Potency (JEG-3) | Potency (OV90) | Potency (PA-1) | Potency (Tov-21-G) | Potency (Tov112D)

COc1ccnc(CS(=O)c2nc3ccc(OC(F)F)cc3[nH]2)c1OC (centres undefined)
inactive: Potency (HeLa) | Potency (Hek293T) | Potency (JEG-3) | Potency (PA-1) | Potency (SKOV3) | Potency (Tov-21-G) | Potency (Tov112D) | activity, negative = cell killing [2, 3] -25.5% | activity, negative = cell killing [2, 4] -22.5% | activity, negative = cell killing [2, 5] -15.1%

CN(C)c1nc(Cc2ccc(NC(=O)c3ccc(C(F)(F)F)cc3)cc2)nc(N(C)C)c1CC(=O)O
inactive: Potency (HeLa) | Potency (Hek293T) | Potency (JEG-3) | Potency (OV90) | Potency (PA-1) | Potency (Tov-21-G) | Potency (Tov112D)

O=C1NC(=O)C(c2cnc3ccccn23)=C1c1cn2c3c(cccc13)CN(C(=O)N1CCOCC1)CC2
inactive: Potency (HeLa) | Potency (Hek293T) | Potency (JEG-3) | Potency (PA-1) | Potency (Tov112D)
active: Potency (SKOV3) 1.41 µM

O=C(Nc1ccc(OC(F)(F)F)cc1)c1sccc1NCc1ccnc2ccccc12
inactive: Potency (HeLa) | Potency (Hek293T) | Potency (JEG-3) | Potency (SKOV3) | Potency (Tov-21-G) | Potency (Tov112D)

COc1nc(C)cnc1NS(=O)(=O)c1cccnc1-c1ccc(-c2nnco2)cc1
inactive: Potency (HeLa) | Potency (Hek293T) | Potency (JEG-3) | Potency (OV90) | Potency (PA-1) | Potency (Tov-21-G) | Potency (Tov112D)

CN[C@@H](C)[C@H]1[C@H](O)C[C@@]2(C)[C@@H]3CC[C@H]4C(C)(C)[C@@H](NC)CC[C@@]45C[C@@]35CC[C@]12C
inactive: activity change, negative = cytotoxicity (HeLa) 13.6% [at 11.6 µM] | activity change, negative = cytotoxicity (Hek293T) -11.4% [at 11.6 µM] | activity change, negative = cytotoxicity (JEG-3) 6.85% [at 11.6 µM] | activity change, negative = cytotoxicity (PA-1) -14% [at 11.6 µM] | activity change, negative = cytotoxicity (SKOV3) 0% [at 11.6 µM] | activity change, negative = cytotoxicity (Tov-21-G) -6.08% [at 11.6 µM] | activity change, negative = cytotoxicity (Tov112D) -2.44% [at 11.6 µM]

CC(C)(OCc1nn(Cc2ccccc2)c2ccccc12)C(=O)O
inactive: Potency (HeLa) | Potency (Hek293T) | Potency (JEG-3) | Potency (OV90) | Potency (PA-1) | Potency (Tov-21-G) | Potency (Tov112D)

NC(=O)c1noc([C@H](CCCC2CCCCC2)CC(=O)NO)n1
inactive: Potency (HeLa) | Potency (Hek293T) | Potency (JEG-3) | Potency (OV90) | Potency (Tov-21-G) | Potency (Tov112D)

O=C(CCCN1CCN(c2ccc(F)cc2)CC1)NC1c2ccccc2CSc2ccccc21 (centres undefined)
inactive: Potency (HeLa) | Potency (Hek293T) | Potency (JEG-3) | Potency (PA-1) | Potency (SKOV3) | Potency (Tov-21-G) | Potency (Tov112D) | activity, negative = cell killing [2, 3] -21% | activity, negative = cell killing [2, 4] -27.4%
active: Potency ([2]; tumour line A) 3.98 µM

Cc1ccc2c(c1)C(=O)[C@]1(O)CCN(c3ccccc3)C1=N2
inactive: Potency (HeLa) | Potency (Hek293T) | Potency (JEG-3) | Potency (OV90) | Potency (PA-1) | Potency (SKOV3) | Potency (Tov112D)

c1cc(OCCN2CCCCC2)cc(-c2n[nH]c3ccc(-c4ncn[nH]4)cc23)c1
inactive: Potency (HeLa) | Potency (Hek293T) | Potency (JEG-3) | Potency (OV90) | Potency (PA-1) | Potency (Tov-21-G) | Potency (Tov112D)

CCc1cccc(CC)c1NC(=O)N1Cc2[nH]nc(NC(=O)c3ccc(N4CCN(C)CC4)cc3)c2C1
active: Potency (HeLa) 3.16 µM | Potency (Tov-21-G) 12.6 µM
inactive: Potency (Hek293T) | Potency (JEG-3) | Potency (OV90) | Potency (SKOV3)

CS(=O)(=O)c1ccc(C2=C(c3ccccc3)C(=O)OC2)cc1
inactive: Potency (HeLa) | Potency (Hek293T) | Potency (JEG-3) | Potency (OV90) | Potency (PA-1) | Potency (Tov-21-G) | Potency (Tov112D) | activity, negative = cell killing [2, 3] -11.3% | activity, negative = cell killing [2, 5] -14.3%

Cc1nc(C(=O)NCC(=O)O)c(O)c2ccc(Oc3ccccc3)cc12
inactive: Potency (HeLa) | Potency (Hek293T) | Potency (JEG-3) | Potency (OV90) | Potency (PA-1) | Potency (Tov-21-G) | Potency (Tov112D)

C[C@@H](NC(=O)c1ncnc(N)c1Cl)c1ncc(C(=O)Nc2cc(C(F)(F)F)c(Cl)cn2)s1
inactive: Potency (HeLa) | Potency (Hek293T) | Potency (JEG-3) | Potency (PA-1) | Potency (Tov112D) | activity change, negative = inhibition ([1]; HiBiT) -24.2% | activity change, negative = inhibition ([1]; Viability) -2.15%
active: Potency (OV90) 10 µM

Cc1c(C(=O)Nc2ccc(N3C[C@@H](C)O[C@@H](C)C3)nc2)cccc1-c1ccc(OC(F)(F)F)cc1
inactive: Potency (HeLa) | Potency (Hek293T) | Potency (JEG-3) | Potency (OV90) | Potency (SKOV3) | Potency (Tov-21-G) | Potency (Tov112D)
